Results on eight compounds are retold here after PubChem BioAssay (NCI).

Among the test systems are SR leukemia; RPMI-8226 leukemia; OVCAR-8 ovarian; OVCAR-5 ovarian; OVCAR-4 ovarian; SK-OV-3 ovarian; IGROV1 ovarian; OVCAR-3 ovarian; HS 578T breast; NCI/ADR-RES ovarian; T-47D breast; BT-549 breast; MDA-MB-435 melanoma; SW-620 colon; MCF7 breast; HCT-116 colon; HCC-2998 colon; KM12 colon; MDA-MB-468 breast.
What all share (assay): NCI-60 one-dose screen, 48 h (100 = growth as untreated, 0 = no growth, -100 = all killed)
Holding throughout (conditions): 10 µM unless noted

This is part of a sample that, as a whole, favours compounds with a hit. Of some 83,000 tested, about 20% had one in any assay.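 Assay: single dose, 48 h. Readout: percent growth (0 = no net growth; negative = cell death). Active: <10.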 Values without a mark were called inactive. The source made the active and inactive calls.

As for `COc1ccc2c(c1)C(Sc1ccc(Br)cc1)c1c(nc(N)c(C#N)c1N)O2` (configuration not stated), the growth in the assay on SR leukemia is 46.5%; in the assay with RPMI-8226 leukemia, 87.1%; with OVCAR-8 ovarian it was 87%; in the assay on OVCAR-5 ovarian, 113%; in the assay with OVCAR-4 ovarian, 92.4%; in the assay on SK-OV-3 ovarian, 98.1%. For the same compound, the growth is 59.1% with IGROV1 ovarian; 114% with OVCAR-3 ovarian; 88.8% in the assay with HS 578T breast; 86.5% in the assay on NCI/ADR-RES ovarian; 80.3% with T-47D breast; 56.1% in the assay on BT-549 breast. The growth with MDA-MB-435 melanoma is 88%; in the assay with SW-620 colon it was 80.1%; with MCF7 breast, 61.9%; with HCT-116 colon, 75.1%; in the assay with HCC-2998 colon, 111%; with KM12 colon, 74.7%. The growth in the assay on MDA-MB-468 breast was 97.1%.
Turning to `O=C(Cc1c(-c2cccc([N+](=O)[O-])c2)n(-c2ncnc3c2c(-c2ccccc2)c(-c2ccccc2)n3Cc2ccccc2)[nH]c1=O)c1ccc(Cl)c(Cl)c1`, the growth with SR leukemia was 59.8%; in the assay with RPMI-8226 leukemia it was 12.6%; with OVCAR-8 ovarian, 34.3%; with OVCAR-5 ovarian, 66.8%; in the assay on OVCAR-4 ovarian, 31.6%; in the assay with SK-OV-3 ovarian, 72.2%. Further, the growth with IGROV1 ovarian is 33.8%; in the assay with OVCAR-3 ovarian it was 46.5%; in the assay on HS 578T breast, 20.2%; with NCI/ADR-RES ovarian it was 51.6%; in the assay on T-47D breast, 0.846% (active); in the assay with BT-549 breast, 63.7%. Besides, the growth in the assay with MDA-MB-435 melanoma is 19.9%; in the assay on SW-620 colon, 56.1%; in the assay with MCF7 breast, 24.7%; in the assay on HCT-116 colon it was 32.3%; in the assay on HCC-2998 colon, 26.7%; in the assay with KM12 colon, 24.7%. Besides, in the assay on MDA-MB-468 breast, the growth was -10.4% (active).
With `O=C(N=Nc1c(O)[nH]c2ccc(Cl)cc12)c1ccc2nc(-c3ccc(Cl)cc3)[nH]c2c1`, the growth in the assay on SR leukemia is 10.6%; with RPMI-8226 leukemia, 77.8%; in the assay on OVCAR-8 ovarian, -34.8% (active); in the assay on OVCAR-5 ovarian, 36.2%; in the assay on OVCAR-4 ovarian, -3.41% (active); in the assay on SK-OV-3 ovarian, 42%. For the same compound, the growth in the assay on IGROV1 ovarian was -11.1% (active); in the assay with OVCAR-3 ovarian, -5.16% (active); in the assay with HS 578T breast, 12.2%; in the assay with NCI/ADR-RES ovarian, 94.7%; in the assay with T-47D breast it was -2.02% (active); in the assay on BT-549 breast, 49%. For the same compound, the growth was -32.9% (active) with MDA-MB-435 melanoma; 3.1% (active) in the assay on SW-620 colon; 1.03% (active) with MCF7 breast; 9.89% (active) in the assay with HCT-116 colon; -34.6% (active) in the assay with HCC-2998 colon; 42.3% in the assay on KM12 colon. Moreover, in the assay with MDA-MB-468 breast, the growth is -80.7% (active).
As for `O=C(N/N=C/c1ccoc1)c1[nH]c2ccc(Br)cc2c1-c1ccccc1`, the growth in the assay with SR leukemia was -13.1% (active); in the assay on RPMI-8226 leukemia, 2.8% (active); in the assay on OVCAR-8 ovarian, -47.6% (active); in the assay on OVCAR-5 ovarian, -100% (active); in the assay on OVCAR-4 ovarian, -86.8% (active); in the assay with SK-OV-3 ovarian, -83.6% (active). For the same compound, the growth with IGROV1 ovarian is -87.4% (active); in the assay on OVCAR-3 ovarian, -45.8% (active); in the assay with HS 578T breast, -28% (active); in the assay on NCI/ADR-RES ovarian it was -72.5% (active); in the assay with T-47D breast, -74.7% (active); in the assay with BT-549 breast, -90.3% (active). Also, the growth with MDA-MB-435 melanoma is -96% (active); with SW-620 colon, -83.6% (active); with MCF7 breast, -70.3% (active); in the assay with HCT-116 colon it was -75.8% (active); with HCC-2998 colon it was -100% (active); in the assay on KM12 colon, -25.4% (active). For the same compound, the growth in the assay on MDA-MB-468 breast was -88.5% (active).
Turning to `O=CNc1cccc(-n2cnc3cc(-c4ccc(O)cc4)ccc32)c1`, the growth in the assay with SR leukemia was 33.8%; with RPMI-8226 leukemia, 24.3%; in the assay with OVCAR-8 ovarian, 31.6%; in the assay with OVCAR-5 ovarian, 68.7%; with OVCAR-4 ovarian, 65.4%; with SK-OV-3 ovarian it was 28.4%. The growth in the assay with IGROV1 ovarian is 44.3%; with OVCAR-3 ovarian, 26.8%; in the assay on HS 578T breast, 24.4%; with NCI/ADR-RES ovarian, 12.1%; in the assay with T-47D breast, 37.5%; with BT-549 breast, 52.6%. Further, the growth in the assay on MDA-MB-435 melanoma is 24.1%; with SW-620 colon it was 46.3%; with MCF7 breast it was 35%; with HCT-116 colon, 14.1%; with HCC-2998 colon it was 43.5%; in the assay on KM12 colon it was 26.4%. Also, the growth in the assay with MDA-MB-468 breast is 19.5%.
In the case of `Clc1ccc(-c2nc3ccc(-c4nnc(SCc5ccccc5)o4)cc3[nH]2)cc1`, the growth is 23.3% with SR leukemia; 27.7% with RPMI-8226 leukemia; 8.94% (active) in the assay on OVCAR-8 ovarian; 32.4% with OVCAR-5 ovarian; 3.57% (active) with OVCAR-4 ovarian; 83.1% in the assay on SK-OV-3 ovarian. Moreover, the growth with IGROV1 ovarian was 27.1%; in the assay on OVCAR-3 ovarian, -1.55% (active); with HS 578T breast, 48.7%; in the assay with NCI/ADR-RES ovarian it was -9.86% (active); with T-47D breast, 7.8% (active); with BT-549 breast, 58.7%. In addition, the growth in the assay with MDA-MB-435 melanoma was 62.6%; in the assay with SW-620 colon, 12.9%; in the assay on MCF7 breast, 8.62% (active); in the assay on HCT-116 colon, 2.75% (active); in the assay on HCC-2998 colon it was 39.4%; in the assay with KM12 colon it was 35.5%. Besides, the growth in the assay on MDA-MB-468 breast was 11%.
Consider `COC(=O)c1cc(C(C)=O)n2c3ccccc3c3ccccc3c12`, for which the growth with SR leukemia is 64.7%; in the assay on RPMI-8226 leukemia it was 87.7%; with OVCAR-8 ovarian, 50.5%; with OVCAR-5 ovarian it was 92.6%; with OVCAR-4 ovarian it was 44.3%; in the assay on SK-OV-3 ovarian it was 99.3%. Further, the growth was 41.5% in the assay on IGROV1 ovarian; 73.4% with OVCAR-3 ovarian; 29.8% in the assay with HS 578T breast; 44.6% in the assay with NCI/ADR-RES ovarian; 54.6% with T-47D breast; 38.5% in the assay with BT-549 breast. The growth is 93% with MDA-MB-435 melanoma; 89.3% in the assay with SW-620 colon; 59.6% in the assay on MCF7 breast; 50.3% in the assay on HCT-116 colon; 91.4% in the assay with HCC-2998 colon; 86% in the assay with KM12 colon. Also, in the assay on MDA-MB-468 breast, the growth is 65.8%.
In the case of `C/C(=N\Nc1ccc(S(N)(=O)=O)cc1)c1cnn(-c2cc(=O)[nH]c3ccc(Br)cc23)c1C`, the growth is 4.11% (active) with SR leukemia; 74.3% in the assay on RPMI-8226 leukemia; 80.5% in the assay on OVCAR-8 ovarian; 81.4% with OVCAR-5 ovarian; 67.7% in the assay on OVCAR-4 ovarian; 69.2% in the assay with SK-OV-3 ovarian. Moreover, the growth in the assay on IGROV1 ovarian is 56.9%; in the assay with OVCAR-3 ovarian it was 56.2%; with HS 578T breast it was 28.4%; in the assay with NCI/ADR-RES ovarian it was 90.1%; in the assay with T-47D breast, 17.5%; with BT-549 breast, 37.7%. The growth with MDA-MB-435 melanoma is 4.39% (active); in the assay on SW-620 colon, 75.7%; in the assay with MCF7 breast, 23.1%; in the assay on HCT-116 colon it was 58.5%; in the assay on HCC-2998 colon, 73.4%; with KM12 colon it was 53.7%. Besides, the growth in the assay on MDA-MB-468 breast is -10.8% (active).
